Test results as given in paper PMC7862700, “An all-to-all approach to the identification of sequence-specific readers for epigenetic DNA modifications on cytosine”.

Assays:
Assay in all cases: DAPPL (digital affinity profiling via proximity ligation, sequencing); 10 mM Tris-HCl pH 7.5, 50 mM NaCl, 1 mM DTT, 4% glycerol, room temperature, 30 min; GST-TFs on glutathione beads, 16-mer random dsDNA library, 0.1% formaldehyde crosslink after washing; high values mean tight binding
FEV = target: T1, FEV (Homo sapiens, UniProt Q99581 1-238); details: protein: recombinant; tags: N-terminal GST; dsDNA, one strand shown
T1 sequence: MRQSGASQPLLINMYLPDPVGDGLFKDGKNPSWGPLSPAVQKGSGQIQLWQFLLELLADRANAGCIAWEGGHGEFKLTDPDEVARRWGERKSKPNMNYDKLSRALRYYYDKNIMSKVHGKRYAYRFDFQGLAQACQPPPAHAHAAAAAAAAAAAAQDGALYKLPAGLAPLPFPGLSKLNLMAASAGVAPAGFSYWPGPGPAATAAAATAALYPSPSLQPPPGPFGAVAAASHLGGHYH
In short: (§1)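 Binding signal is each hexamer's read frequency for a factor divided by its frequency in the tag-only sample. The factors were GST-fused human transcription factors from yeast, captured on glutathione beads, DNA-barcoded and pooled with that sample. Pools were incubated with 200 nmole of a random double-stranded 16-mer DNA library in Tris/NaCl/DTT/glycerol buffer at room temperature for 30 min, then washed, crosslinked with 0.1% formaldehyde, proximity-ligated with BsaI/T4 ligase (1 h, 37 °C), PCR-amplified and sequenced on an Illumina NextSeq500.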

ETV5 = ETV5 (Homo sapiens, UniProt P41161 1-510); details: protein: recombinant; tags: N-terminal GST; dsDNA, one strand shown
Sequence of ETV5 (P41161 whole entry): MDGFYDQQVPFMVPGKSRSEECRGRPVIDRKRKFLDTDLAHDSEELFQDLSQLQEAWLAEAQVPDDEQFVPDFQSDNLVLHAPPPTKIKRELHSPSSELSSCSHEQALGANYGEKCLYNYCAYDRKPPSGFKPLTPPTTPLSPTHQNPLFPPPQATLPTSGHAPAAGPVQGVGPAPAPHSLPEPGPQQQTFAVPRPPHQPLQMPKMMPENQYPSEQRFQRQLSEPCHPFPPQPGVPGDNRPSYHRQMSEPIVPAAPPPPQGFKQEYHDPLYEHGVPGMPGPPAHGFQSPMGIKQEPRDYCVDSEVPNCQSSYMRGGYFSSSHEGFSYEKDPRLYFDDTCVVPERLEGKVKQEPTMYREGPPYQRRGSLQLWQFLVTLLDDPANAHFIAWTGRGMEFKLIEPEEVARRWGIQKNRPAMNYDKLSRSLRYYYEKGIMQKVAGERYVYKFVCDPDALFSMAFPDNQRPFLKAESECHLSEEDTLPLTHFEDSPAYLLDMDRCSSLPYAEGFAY
In short: as §1

HSF1 = HSF1 (Homo sapiens, UniProt Q00613 1-529); details: protein: recombinant; tags: N-terminal GST; chain copies: 3; dsDNA, one strand shown
Sequence of HSF1 (Q00613 whole entry): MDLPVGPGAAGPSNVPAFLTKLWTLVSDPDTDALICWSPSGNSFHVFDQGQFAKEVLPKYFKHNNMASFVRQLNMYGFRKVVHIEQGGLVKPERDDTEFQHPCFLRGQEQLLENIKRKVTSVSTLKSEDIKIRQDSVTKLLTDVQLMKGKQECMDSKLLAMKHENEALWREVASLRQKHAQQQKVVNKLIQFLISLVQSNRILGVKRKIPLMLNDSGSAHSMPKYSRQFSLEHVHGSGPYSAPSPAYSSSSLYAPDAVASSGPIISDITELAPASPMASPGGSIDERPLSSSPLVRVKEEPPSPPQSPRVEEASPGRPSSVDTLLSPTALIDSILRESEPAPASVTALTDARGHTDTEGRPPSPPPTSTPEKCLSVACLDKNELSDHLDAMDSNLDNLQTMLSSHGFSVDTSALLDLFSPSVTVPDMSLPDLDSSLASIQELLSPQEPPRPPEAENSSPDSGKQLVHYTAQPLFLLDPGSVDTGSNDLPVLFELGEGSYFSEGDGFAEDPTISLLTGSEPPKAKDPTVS
In short: as §1

SPIC = target: T2, SPIC (Homo sapiens, UniProt Q8N5J4 1-248); details: protein: recombinant; tags: N-terminal GST; dsDNA, one strand shown
T2 sequence: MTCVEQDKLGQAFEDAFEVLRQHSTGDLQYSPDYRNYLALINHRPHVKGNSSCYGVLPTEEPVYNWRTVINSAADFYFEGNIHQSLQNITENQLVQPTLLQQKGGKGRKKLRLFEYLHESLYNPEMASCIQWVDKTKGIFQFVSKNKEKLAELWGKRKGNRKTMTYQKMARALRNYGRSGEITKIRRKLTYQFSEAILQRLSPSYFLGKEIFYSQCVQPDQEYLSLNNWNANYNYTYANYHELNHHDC
In short: as §1

ELF4 = ELF4 (Homo sapiens, UniProt Q99607 1-663); details: protein: recombinant; tags: N-terminal GST; dsDNA, one strand shown
Sequence of ELF4 (Q99607 whole entry): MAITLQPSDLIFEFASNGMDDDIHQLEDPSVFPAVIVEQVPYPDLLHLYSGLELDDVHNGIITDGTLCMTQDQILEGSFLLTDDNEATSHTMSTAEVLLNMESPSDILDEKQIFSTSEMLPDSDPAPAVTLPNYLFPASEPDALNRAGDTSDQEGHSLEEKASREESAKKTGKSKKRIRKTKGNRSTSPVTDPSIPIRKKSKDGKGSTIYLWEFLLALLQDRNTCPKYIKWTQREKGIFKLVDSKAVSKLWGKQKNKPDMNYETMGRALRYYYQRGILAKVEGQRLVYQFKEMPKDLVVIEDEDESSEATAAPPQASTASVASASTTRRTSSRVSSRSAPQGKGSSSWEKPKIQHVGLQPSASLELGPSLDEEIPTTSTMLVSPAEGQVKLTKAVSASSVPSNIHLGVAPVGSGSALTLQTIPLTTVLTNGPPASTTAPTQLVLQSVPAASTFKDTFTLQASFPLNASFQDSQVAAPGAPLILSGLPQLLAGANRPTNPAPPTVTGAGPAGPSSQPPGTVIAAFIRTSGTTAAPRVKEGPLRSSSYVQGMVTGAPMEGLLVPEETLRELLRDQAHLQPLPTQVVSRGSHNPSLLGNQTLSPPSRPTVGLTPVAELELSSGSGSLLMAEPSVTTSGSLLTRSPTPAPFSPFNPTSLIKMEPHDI
In short: as §1

ELK4 = target: T3, ELK4 (Homo sapiens, UniProt P28324-2 1-405); details: protein: recombinant; tags: N-terminal GST; dsDNA, one strand shown
T3 sequence: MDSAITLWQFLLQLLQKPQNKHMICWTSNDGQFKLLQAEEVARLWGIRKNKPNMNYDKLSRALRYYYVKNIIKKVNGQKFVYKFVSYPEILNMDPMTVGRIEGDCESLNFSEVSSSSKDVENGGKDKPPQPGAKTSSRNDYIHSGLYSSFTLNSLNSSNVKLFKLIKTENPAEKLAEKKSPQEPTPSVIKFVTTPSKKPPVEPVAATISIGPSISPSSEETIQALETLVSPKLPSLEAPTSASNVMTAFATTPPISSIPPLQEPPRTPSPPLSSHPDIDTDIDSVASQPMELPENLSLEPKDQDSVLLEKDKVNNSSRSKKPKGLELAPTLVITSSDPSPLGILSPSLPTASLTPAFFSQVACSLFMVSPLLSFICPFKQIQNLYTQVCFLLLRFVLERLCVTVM
In short: as §1

ETV2 = target: T4, ETV2 (Homo sapiens, UniProt O00321 1-342); details: protein: recombinant; tags: N-terminal GST; dsDNA, one strand shown
T4 sequence: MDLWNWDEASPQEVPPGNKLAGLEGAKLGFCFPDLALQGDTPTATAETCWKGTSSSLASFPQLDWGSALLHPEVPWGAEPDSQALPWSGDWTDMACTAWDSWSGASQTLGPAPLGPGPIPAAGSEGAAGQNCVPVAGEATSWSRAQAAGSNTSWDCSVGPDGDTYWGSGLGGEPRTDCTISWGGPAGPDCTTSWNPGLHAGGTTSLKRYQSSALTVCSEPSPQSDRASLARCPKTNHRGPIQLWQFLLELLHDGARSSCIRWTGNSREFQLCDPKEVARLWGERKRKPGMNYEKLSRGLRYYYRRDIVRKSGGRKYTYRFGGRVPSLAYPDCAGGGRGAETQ
In short: as §1

ELF3 = target: T5, ELF3 (Homo sapiens, UniProt P78545 1-371); details: protein: recombinant; tags: N-terminal GST; dsDNA, one strand shown
T5 sequence: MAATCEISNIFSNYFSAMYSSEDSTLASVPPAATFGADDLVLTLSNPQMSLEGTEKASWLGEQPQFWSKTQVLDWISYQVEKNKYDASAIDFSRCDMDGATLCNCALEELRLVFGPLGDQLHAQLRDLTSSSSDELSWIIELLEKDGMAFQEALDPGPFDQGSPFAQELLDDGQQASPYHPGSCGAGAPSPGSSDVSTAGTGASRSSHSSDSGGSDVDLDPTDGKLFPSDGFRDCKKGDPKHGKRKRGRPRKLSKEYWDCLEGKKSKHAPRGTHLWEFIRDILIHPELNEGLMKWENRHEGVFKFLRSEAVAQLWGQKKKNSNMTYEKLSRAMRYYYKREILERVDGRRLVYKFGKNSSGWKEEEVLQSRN
In short: as §1

CRX = CRX (Homo sapiens, UniProt O43186 1-299); details: protein: recombinant; tags: N-terminal GST; dsDNA, one strand shown
Sequence of CRX (O43186 whole entry): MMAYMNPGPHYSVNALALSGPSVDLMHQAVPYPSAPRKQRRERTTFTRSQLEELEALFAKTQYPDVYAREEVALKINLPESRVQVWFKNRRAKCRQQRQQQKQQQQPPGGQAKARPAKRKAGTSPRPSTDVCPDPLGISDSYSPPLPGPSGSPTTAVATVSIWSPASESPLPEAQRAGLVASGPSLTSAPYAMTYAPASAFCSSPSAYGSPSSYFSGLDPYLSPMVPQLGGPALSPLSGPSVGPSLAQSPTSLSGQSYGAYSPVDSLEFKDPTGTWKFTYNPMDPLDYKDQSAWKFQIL
In short: as §1

ETV1 = ETV1 (Homo sapiens, UniProt P50549 1-477); details: protein: recombinant; tags: N-terminal GST; dsDNA, one strand shown
Sequence of ETV1 (P50549 whole entry): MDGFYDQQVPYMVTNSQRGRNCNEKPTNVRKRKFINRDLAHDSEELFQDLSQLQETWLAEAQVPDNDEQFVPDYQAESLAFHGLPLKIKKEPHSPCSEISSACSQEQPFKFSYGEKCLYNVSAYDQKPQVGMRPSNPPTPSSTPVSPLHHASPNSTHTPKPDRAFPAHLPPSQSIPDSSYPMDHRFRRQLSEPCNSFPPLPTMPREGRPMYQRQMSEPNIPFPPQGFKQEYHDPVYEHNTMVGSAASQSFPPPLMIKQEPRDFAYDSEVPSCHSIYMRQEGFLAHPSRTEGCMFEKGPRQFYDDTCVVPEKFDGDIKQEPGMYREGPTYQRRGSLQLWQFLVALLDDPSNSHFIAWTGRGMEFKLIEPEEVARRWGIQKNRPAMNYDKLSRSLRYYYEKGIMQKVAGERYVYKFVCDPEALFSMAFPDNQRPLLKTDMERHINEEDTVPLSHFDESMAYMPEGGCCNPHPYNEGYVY
In short: as §1

ERF = target: T6, ERF (Homo sapiens, UniProt P50548 1-548); details: protein: recombinant; tags: N-terminal GST; dsDNA, one strand shown
T6 sequence: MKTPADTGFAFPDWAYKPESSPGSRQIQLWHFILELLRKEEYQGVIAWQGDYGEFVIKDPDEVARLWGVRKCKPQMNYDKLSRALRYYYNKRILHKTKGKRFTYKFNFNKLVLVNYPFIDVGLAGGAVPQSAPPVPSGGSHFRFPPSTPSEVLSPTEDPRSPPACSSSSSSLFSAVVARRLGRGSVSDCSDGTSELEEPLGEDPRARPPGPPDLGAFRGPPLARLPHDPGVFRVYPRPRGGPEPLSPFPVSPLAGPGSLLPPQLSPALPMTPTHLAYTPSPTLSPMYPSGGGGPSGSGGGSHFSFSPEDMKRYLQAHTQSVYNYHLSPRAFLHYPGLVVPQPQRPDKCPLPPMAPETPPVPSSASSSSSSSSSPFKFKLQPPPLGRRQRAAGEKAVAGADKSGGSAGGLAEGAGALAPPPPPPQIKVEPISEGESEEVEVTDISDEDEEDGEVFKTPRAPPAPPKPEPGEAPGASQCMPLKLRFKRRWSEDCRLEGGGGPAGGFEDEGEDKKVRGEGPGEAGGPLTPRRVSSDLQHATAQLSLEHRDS
In short: as §1

ETV3L = target: T7, ETV3L (Homo sapiens, UniProt Q6ZN32 1-361); details: protein: recombinant; tags: N-terminal GST; dsDNA, one strand shown
T7 sequence: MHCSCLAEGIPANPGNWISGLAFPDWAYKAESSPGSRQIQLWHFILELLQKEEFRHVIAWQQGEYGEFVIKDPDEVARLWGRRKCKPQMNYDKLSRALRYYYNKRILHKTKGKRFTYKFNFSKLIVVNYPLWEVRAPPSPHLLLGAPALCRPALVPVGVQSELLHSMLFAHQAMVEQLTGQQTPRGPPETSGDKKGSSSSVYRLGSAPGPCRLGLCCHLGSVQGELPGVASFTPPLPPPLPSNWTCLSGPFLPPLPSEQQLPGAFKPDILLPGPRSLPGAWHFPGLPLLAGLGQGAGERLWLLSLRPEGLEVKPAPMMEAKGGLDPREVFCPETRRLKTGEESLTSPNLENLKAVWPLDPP
In short: as §1

ETS2 = target: T8, ETS2 (Homo sapiens, UniProt P15036 1-469); details: protein: recombinant; tags: N-terminal GST; dsDNA, one strand shown
T8 sequence: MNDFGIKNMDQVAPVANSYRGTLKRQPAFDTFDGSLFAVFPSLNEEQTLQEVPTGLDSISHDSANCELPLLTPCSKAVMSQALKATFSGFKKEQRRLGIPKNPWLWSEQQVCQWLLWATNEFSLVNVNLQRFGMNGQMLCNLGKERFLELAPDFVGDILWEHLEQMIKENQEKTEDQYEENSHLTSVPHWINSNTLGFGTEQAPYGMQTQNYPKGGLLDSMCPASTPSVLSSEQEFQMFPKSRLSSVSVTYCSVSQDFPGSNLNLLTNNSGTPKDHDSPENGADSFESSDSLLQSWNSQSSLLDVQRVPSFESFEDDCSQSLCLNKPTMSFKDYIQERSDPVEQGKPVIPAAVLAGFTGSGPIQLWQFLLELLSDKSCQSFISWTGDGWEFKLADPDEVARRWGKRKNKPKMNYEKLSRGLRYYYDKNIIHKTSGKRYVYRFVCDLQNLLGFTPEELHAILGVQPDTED
In short: as §1

SPDEF = target: T9, SPDEF (Homo sapiens, UniProt O95238 1-335); details: protein: recombinant; tags: N-terminal GST; dsDNA, one strand shown
T9 sequence: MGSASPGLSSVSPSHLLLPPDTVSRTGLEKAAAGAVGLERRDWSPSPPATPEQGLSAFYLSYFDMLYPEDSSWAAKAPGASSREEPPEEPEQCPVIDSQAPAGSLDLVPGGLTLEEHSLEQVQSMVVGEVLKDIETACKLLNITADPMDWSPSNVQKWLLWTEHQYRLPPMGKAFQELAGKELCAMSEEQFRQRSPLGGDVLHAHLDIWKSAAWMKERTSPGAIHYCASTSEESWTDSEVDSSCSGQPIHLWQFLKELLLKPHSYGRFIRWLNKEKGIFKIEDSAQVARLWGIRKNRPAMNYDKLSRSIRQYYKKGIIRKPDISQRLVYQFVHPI
In short: as §1

ETV7 = target: T10, ETV7 (Homo sapiens, UniProt Q9Y603 1-341); details: protein: recombinant; tags: N-terminal GST; dsDNA, one strand shown
T10 sequence: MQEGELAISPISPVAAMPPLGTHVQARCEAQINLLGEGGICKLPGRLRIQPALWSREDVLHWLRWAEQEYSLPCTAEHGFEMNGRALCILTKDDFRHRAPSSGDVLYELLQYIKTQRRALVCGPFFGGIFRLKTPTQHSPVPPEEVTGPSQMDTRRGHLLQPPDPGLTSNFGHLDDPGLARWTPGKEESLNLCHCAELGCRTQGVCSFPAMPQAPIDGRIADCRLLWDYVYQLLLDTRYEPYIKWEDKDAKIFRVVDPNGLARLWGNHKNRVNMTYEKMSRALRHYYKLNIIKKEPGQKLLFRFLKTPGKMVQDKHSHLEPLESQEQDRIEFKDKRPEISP
In short: as §1

ELF5 = target: T11, ELF5 (Homo sapiens, UniProt Q9UKW6-2 1-255); details: protein: recombinant; tags: N-terminal GST; dsDNA, one strand shown
T11 sequence: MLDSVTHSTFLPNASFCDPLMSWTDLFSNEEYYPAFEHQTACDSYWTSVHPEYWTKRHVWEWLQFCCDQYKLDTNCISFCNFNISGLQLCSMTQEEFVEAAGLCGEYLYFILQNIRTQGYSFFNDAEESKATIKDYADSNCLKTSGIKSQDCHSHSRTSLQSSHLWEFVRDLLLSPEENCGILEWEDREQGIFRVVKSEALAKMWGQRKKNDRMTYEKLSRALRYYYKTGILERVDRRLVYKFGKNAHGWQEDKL
In short: as §1

ETV3 = target: T12, ETV3 (Homo sapiens, UniProt P41162-2 1-143); details: protein: recombinant; tags: N-terminal GST; dsDNA, one strand shown
T12 sequence: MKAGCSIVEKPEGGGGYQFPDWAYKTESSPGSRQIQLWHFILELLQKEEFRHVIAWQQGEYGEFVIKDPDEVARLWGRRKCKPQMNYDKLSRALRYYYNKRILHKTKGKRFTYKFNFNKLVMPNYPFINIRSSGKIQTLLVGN
In short: as §1

ETV6 = ETV6 (Homo sapiens, UniProt P41212 1-452); details: protein: recombinant; tags: N-terminal GST; dsDNA, one strand shown
Sequence of ETV6 (P41212 whole entry): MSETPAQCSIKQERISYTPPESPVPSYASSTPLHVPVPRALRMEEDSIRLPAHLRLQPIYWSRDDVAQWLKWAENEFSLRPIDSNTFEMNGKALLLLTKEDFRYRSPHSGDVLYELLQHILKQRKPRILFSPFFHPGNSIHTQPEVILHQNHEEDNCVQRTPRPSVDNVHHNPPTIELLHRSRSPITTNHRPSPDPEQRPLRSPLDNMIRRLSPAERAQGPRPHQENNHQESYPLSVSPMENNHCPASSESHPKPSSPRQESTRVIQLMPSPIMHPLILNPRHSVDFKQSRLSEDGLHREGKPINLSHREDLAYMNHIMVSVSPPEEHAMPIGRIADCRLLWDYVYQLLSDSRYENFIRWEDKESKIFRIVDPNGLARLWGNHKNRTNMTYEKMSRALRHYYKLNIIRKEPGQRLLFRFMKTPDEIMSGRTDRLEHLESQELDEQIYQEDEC
In short: as §1

Sequence: TAATCC
- binding signal (FEV): 1.24 fold enrichment (6-mer frequency, TF over GST control)
- binding signal (ETV5): 1.3 fold enrichment (6-mer frequency, TF over GST control)
- binding signal (HSF1): 4.27 fold enrichment (6-mer frequency, TF over GST control)
- binding signal (SPIC): 1.14 fold enrichment (6-mer frequency, TF over GST control)
- binding signal (ELF4): 1.23 fold enrichment (6-mer frequency, TF over GST control)
- binding signal (ELK4): 1.23 fold enrichment (6-mer frequency, TF over GST control)
- binding signal (ETV2): 1.2 fold enrichment (6-mer frequency, TF over GST control)
- binding signal (ELF3): 1.22 fold enrichment (6-mer frequency, TF over GST control)
- binding signal (CRX): 7.84 fold enrichment (6-mer frequency, TF over GST control)
- binding signal (ETV1): 1.26 fold enrichment (6-mer frequency, TF over GST control)
- binding signal (ERF): 1.12 fold enrichment (6-mer frequency, TF over GST control)
- binding signal (ETV3L): 1.21 fold enrichment (6-mer frequency, TF over GST control)
- binding signal (ETS2): 1.36 fold enrichment (6-mer frequency, TF over GST control)
- binding signal (SPDEF): 1.44 fold enrichment (6-mer frequency, TF over GST control)
- binding signal (ETV7): 1.28 fold enrichment (6-mer frequency, TF over GST control)
- binding signal (ELF5): 1.19 fold enrichment (6-mer frequency, TF over GST control)
- binding signal (ETV3): 1.29 fold enrichment (6-mer frequency, TF over GST control)
- binding signal (ETV6): 1.27 fold enrichment (6-mer frequency, TF over GST control)
